Records with an inconclusive call do not appear. A call without a number means that no potency is given here. The source made the active and inactive calls. The call rests on the fitted dose curve; in most records, active means well fitted curve in the direction sought with a large enough effect; inconclusive means small, poorly fitted or top-dose-only effect, or another doubt; inactive means no such curve, though single readings can be large; an effect the other way counts as inactive or inconclusive.
Tests used:
[1] = qHTS of pediatric cancer cell lines to identify multiple opportunities for drug repurposing: Primary screen for Rh41 cells (AID 1347108); further: nearly all actives have a fitted effect of over 70% in size; further: potency means the concentration at half of the fitted maximal effect
Procedure, shortened: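 Quantitative HTS format: each compound titrated (MIPE 11 points from 0.78 nM, NPC 8 points from 0.59 nM) onto cells plated 5 hours earlier. After 48 h at 37 degrees C, CellTiter-Glo luminescence was recorded.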

[2] = qHTS of pediatric cancer cell lines to identify multiple opportunities for drug repurposing: Confirmatory screen for NB1643 cells (AID 1347109); further: nearly all actives have a fitted effect of over 45% in size; further: potency means the concentration at half of the fitted maximal effect
Procedure, shortened: (§1)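 Cells (500-1,000/well) in growth media were settled 5 h at 37 degrees C, then given compounds for 48 h. Viability was read as CellTiter-Glo luminescence. Primary runs used MIPE at 11 points (0.78 nM-46 µM) and NPC at 8 points (0.59 nM-46 µM); follow-ups used 11 points.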

[3] = qHTS of pediatric cancer cell lines to identify multiple opportunities for drug repurposing: Confirmatory screen for A673 cells (AID 1347110);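 further: potency means the concentration at half of the fitted maximal effect; cells exposed to compound for 48 h before the viability read; nearly all actives have a fitted effect of over 65% in size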
Procedure, shortened: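 qHTS titration format: primary MIPE 0.78 nM-46 µM (11 pts), NPC 0.59 nM-46 µM; confirmation 11 pts. 48 h, CTG luminescence.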

[4] = qHTS of pediatric cancer cell lines to identify multiple opportunities for drug repurposing: Confirmatory screen for BT-12 cells (AID 1347112); further: nearly all actives have a fitted effect of over 55% in size; further: potency means the concentration at half of the fitted maximal effect
Procedure, shortened: as §1

[5] = qHTS of pediatric cancer cell lines to identify multiple opportunities for drug repurposing: Confirmatory screen for LAN-5 cells (AID 1347113); further: nearly all actives have a fitted effect of over 65% in size
Procedure, shortened: as §1

[6] = qHTS of pediatric cancer cell lines to identify multiple opportunities for drug repurposing: Confirmatory screen for NB-EBc1 cells (AID 1347115);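 further: cells exposed to compound for 48 h before the viability read; nearly all actives have a fitted effect of over 45% in size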; further: potency means the concentration at half of the fitted maximal effect
Procedure, shortened: as §1

[7] = qHTS of pediatric cancer cell lines to identify multiple opportunities for drug repurposing: Confirmatory screen for SJ-GBM2 cells (AID 1347116); further: nearly all actives have a fitted effect of over 60% in size; further: potency means the concentration at half of the fitted maximal effect
Procedure, shortened: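 Viability measured as metabolically active cells via CellTiter-Glo luminescence following 48 hours of compound exposure, 11-point dilutions in confirmatory testing. 500-1,000 cells/well plated 5 hours before dosing; controls were DMSO and 2.3 µM bortezomib.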

[8] = qHTS of pediatric cancer cell lines to identify multiple opportunities for drug repurposing: Confirmatory screen for BT-37 cells (AID 1347117); further: nearly all actives have a fitted effect of over 55% in size; further: potency means the concentration at half of the fitted maximal effect
Procedure, shortened: as §1

[9] = qHTS of pediatric cancer cell lines to identify multiple opportunities for drug repurposing: Confirmatory screen for SK-N-MC cells (AID 1347111);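 further: potency means the concentration at half of the fitted maximal effect; cells exposed to compound for 48 h before the readout; nearly all actives have a fitted effect of over 70% in size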
Procedure, shortened: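 Metabolically active cells were quantified by ATP-dependent luminescence (CellTiter-Glo, 15 min at room temperature) following 48 h treatment. Cells had been plated at 500-1,000 per well and settled for 5 h beforehand.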

CC(=O)Nc1cccc(-n2c(=O)n(C3CC3)c(=O)c3c(Nc4ccc(I)cc4F)n(C)c(=O)c(C)c32)c1
Potency [1]: inactive

CC1C(=O)OC2C(O)C34C5CC(C(C)(C)C)C36C(OC(=O)C6O)OC4(C(=O)O5)C12O (configuration not stated)
Potency [1]: inactive
Potency [2]: inactive
Potency [3]: 18.5 µM (active)
Potency [4]: inactive
Potency [5]: inactive
Potency [6]: inactive
Potency [7]: inactive
Potency [8]: inactive

NS(=O)(=O)c1ccc(Nc2nc(OCC3CCCCC3)c3[nH]cnc3n2)cc1
Potency [1]: inactive

CC(=O)N1CCN(c2ccc(OCc3nn(C)c(C)c3-c3cccc4c(CCCOc5cc(C)c(Cl)c(C)c5)c(C(=O)O)n(Cc5cccnc5)c34)cc2)CC1
Potency [1]: 18.7 µM (active)
Potency [2]: inactive
Potency [3]: 18.5 µM (active)
Potency [4]: inactive
Potency [5]: inactive

CC(C)N(CCCNC(=O)Nc1ccc(C(C)(C)C)cc1)C[C@H]1O[C@@H](n2cc(Br)c3c(N)ncnc32)[C@H](O)[C@H]1O
Potency [1]: 18.7 µM (active)

N#Cc1c(N(CC(=O)O)CC(=O)O)sc(C(=O)O)c1CC(=O)O
Potency [1]: inactive

COc1ccc(-c2ccc3ncc4c(c3c2)n(-c2ccc(N3CCNCC3)c(C(F)(F)F)c2)c(=O)n4C)cn1
Potency [1]: 0.0235 µM (active)
Potency [2]: 1.04 µM (active)
Potency [3]: 0.131 µM (active)
Potency [9]: 82.7 nM (active)
Potency [4]: 7.37 µM (active)
Potency [6]: 928 nM (active)
Potency [7]: 465 nM (active)
Potency [8]: 208 nM (active)

CO[C@@H]1C(N(C)C(=O)c2ccccc2)C[C@H]2O[C@]1(C)n1c3ccccc3c3c4c(c5c6ccccc6n2c5c31)C(=O)NC4=O (some centres not stated)
Potency [1]: inactive

OC[C@H]1O[C@@H](O[C@H]2[C@@H](O)[C@@](O)(CO)O[C@@H]2CO)[C@H](O)[C@@H](O)[C@@H]1O
Potency [1]: inactive
